This is an account of results in PubChem BioAssay (NCATS).

Assay [1] is described as follows: qHTS Assay for Identifying Gametocytocidal Compounds (AID 743244). Further: potency means the concentration at half of the fitted maximal effect.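 On max response: on the % scale 0 is the no-effect control and ±100 the full control effect; actives lower the fluorescent signal which means gametocytes are killed.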 To be noted: P. falciparum 3D7 stage III-V gametocytes, alamarBlue, 72 h; max response: stronger effect = lower value. In short, it runs like this: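 Stage III–V gametocytes of P. falciparum 3D7 were seeded at 20,000 cells/well onto pre-dispensed compounds. After 72 h, 37 °C, 5% CO2, alamarBlue was added for another 24 h.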
For orientation: In qHTS, concentration-response curves come from the screen itself.

The nature of assay [2]: qHTS profiling for inhibitors of Plasmodium falciparum (3D7) proliferation (AID 743322; call rule not given here;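 further: infected erythrocytes exposed to compound for 72 h before lysis; 100% = DMSO vehicle wells and 0% = 0.29 µM artemisinin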). To be noted: P. falciparum 3D7 proliferation; at 28.7 µM (top of the series) unless noted. In short, it runs like this:
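Parasite DNA was quantified by SYBR Green I fluorescence (ex 485, em 535 nm) after overnight lysis in saponin/Triton buffer at room temperature. Cultures at 0.3% parasitemia and 2.5% hematocrit were first exposed to compound for 72 h at 37 C; signals were normalised to artemisinin (0.29 uM) and vehicle wells.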

Assay [3] is described as follows: qHTS profiling for inhibitors of Plasmodium falciparum (DD2) proliferation (AID 743323; call rule not given here). To be noted: lower = more inhibition; at 28.7 µM (top of the series) unless noted. Summed up:
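Parasite proliferation measured via DNA-dye fluorescence, as uninfected erythrocytes lack DNA. Cultures at 0.3% parasitemia and 2.5% hematocrit incubated 72 h with compound; signal scaled between vehicle and 0.29 uM artemisinin wells.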

Assay [4] addresses T1, Hexokinase-4 (Homo sapiens) + Glucokinase regulatory protein (Homo sapiens) (UniProt P35557+Q14397). Put plainly: qHTS assay for inhibitors of recombinant human GCK-GKRP interaction: Diaphorase-coupled assay (AID 743205). Summed up:
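Resorufin fluorescence (525/590 nm), read each minute over 30 min, reports GCK activity coupled via G6PDH and diaphorase. Reaction: 10 nM GST-GCK, 10 nM FLAG-GKRP, 5 mM glucose, 0.4 mM ATP, 0.15 mM NADP+, 0.1 mM resazurin.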

Assay [5] has as its target T1, Hexokinase-4 (Homo sapiens) + Glucokinase regulatory protein (Homo sapiens). Nature of the assay: qHTS assay for inhibitors of recombinant human GCK-GKRP interaction: ADP-Glo assay (AID 743206).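 Further: plate controls were DMSO plus enzyme for no effect and no enzyme for full effect.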 Summed up:
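Pin-transferred compounds meet a 15 nM GST-GCK/15 nM FLAG-GKRP/2 uM S6P mix (dispense concentrations). ATP is then added to 0.4 mM final with 5 mM glucose, and the reaction runs 60 min at room temperature. ADP is quantified luminescently.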

The target is the same in assay [6]. Put plainly: qHTS assay for inhibitors of recombinant human GCK-GKRP interaction: HTRF assay (AID 743207).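 Further: 0% = DMSO with GCK present and -100% = DMSO wells lacking GCK.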 In short, it runs like this: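 HTRF read-out (ex 320 nm; 615/665 nm emission) after 60 min RT equilibration of 5 nM GST-GCK, 5 nM FLAG-GKRP, 2 uM S6P, compound and anti-FLAG/anti-GST detection antibodies; signal normalized between DMSO wells with and without GCK.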

Results filed as inconclusive are left out. Active and inactive are the calls of the source. Unless noted, the call rests on the fitted dose curve; in most records, active means well fitted curve in the direction sought with a large enough effect; inconclusive means small, poorly fitted or top-dose-only effect, or another doubt; inactive means no such curve, though single readings can be large or run the other way.

T1 sequence (P35557 whole entry, looked up): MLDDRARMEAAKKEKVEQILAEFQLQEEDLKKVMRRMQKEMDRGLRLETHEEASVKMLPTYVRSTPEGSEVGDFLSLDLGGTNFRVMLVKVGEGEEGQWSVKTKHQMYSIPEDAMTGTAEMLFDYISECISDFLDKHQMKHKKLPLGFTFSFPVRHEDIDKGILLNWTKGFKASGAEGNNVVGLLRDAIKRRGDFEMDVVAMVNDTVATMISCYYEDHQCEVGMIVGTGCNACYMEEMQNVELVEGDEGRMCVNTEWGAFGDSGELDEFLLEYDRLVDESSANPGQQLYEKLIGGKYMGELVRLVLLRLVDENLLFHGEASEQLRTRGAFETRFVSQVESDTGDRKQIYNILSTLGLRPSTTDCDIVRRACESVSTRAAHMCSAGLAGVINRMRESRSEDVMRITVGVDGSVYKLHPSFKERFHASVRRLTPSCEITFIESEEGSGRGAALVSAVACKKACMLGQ
T1 sequence (Q14397 whole entry, looked up): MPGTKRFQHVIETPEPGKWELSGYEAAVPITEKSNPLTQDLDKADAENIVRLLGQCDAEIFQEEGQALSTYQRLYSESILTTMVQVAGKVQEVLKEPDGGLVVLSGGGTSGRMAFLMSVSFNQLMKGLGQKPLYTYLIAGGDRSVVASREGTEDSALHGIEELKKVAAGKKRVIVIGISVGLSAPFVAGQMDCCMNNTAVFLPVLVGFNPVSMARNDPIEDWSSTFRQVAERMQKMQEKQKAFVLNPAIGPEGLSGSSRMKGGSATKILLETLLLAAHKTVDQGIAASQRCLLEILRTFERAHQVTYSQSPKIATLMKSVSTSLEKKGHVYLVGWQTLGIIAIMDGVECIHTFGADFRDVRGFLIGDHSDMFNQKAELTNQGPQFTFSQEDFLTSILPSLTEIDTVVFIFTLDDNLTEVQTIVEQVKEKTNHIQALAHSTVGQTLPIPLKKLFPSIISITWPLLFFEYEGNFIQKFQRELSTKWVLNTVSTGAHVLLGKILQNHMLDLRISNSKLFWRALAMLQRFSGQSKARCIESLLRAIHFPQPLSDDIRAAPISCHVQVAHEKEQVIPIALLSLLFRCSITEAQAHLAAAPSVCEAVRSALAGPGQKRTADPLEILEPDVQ

As to `O=C(Nc1cccc2c(=O)cc(-c3nn[nH]n3)oc12)c1ccc(OCCCCc2ccccc2)cc1`, the max response in assay [1] is 38.4% (inactive).

`Cn1cc(-c2ccc3nnc(Sc4ccc5ncccc5c4)n3n2)cn1`: the max response in assay [1] was -16.9% (inactive). Moreover, in assay [2], the remaining parasite growth % (stronger effect = lower value) amounted to 74.3%. Besides, in assay [3], the activity, percent of control came out at 95.2%.

`CC(O)=C(C#N)C(=O)Nc1ccc(C(F)(F)F)cc1`: the max response in assay [1] was 27.1% (inactive). Further, in assay [2], the remaining parasite growth % (stronger effect = lower value) came out at 89.8%. Moreover, the activity, percent of control in assay [3] was 95.5%.

In the case of `CCNC(=O)c1noc(-c2cc(C(C)C)c(O)cc2O)c1-c1ccc(CN2CCOCC2)cc1`, the Potency in assay [1] was 46.9 nM (active). Further, in assay [2], the remaining parasite growth % (stronger effect = lower value) stood at 0.155%. In assay [3], the activity, percent of control came out at 0.689%.

With `CCCCOCCOc1nc(-c2ccc(C(=O)O)c(F)c2)sc1C`, the max response in assay [1] is 43.8% (inactive). Moreover, in assay [2], the remaining parasite growth % (stronger effect = lower value) was found to be 105%. In addition, the activity, percent of control in assay [3] worked out at 99.2%.

With `COc1ccnc(CS(=O)c2nc3ccc(OC(F)F)cc3[nH]2)c1OC` (stereo unspecified), in assay [1], the max response is 7.9% (inactive).

`NCC1CCC(C(=O)O)CC1` (stereo unspecified): the max response in assay [1] is -0.776% (inactive).

For `CCCCCCCCCCCCCC(=O)N[C@H](CO)[C@H](O)c1ccc([N+](=O)[O-])cc1`, the max response in assay [1] is -2.76% (inactive). Besides, the remaining parasite growth % (stronger effect = lower value) in assay [2] worked out at 90.4%. In addition, the activity, percent of control in assay [3] was 82.3%.

Turning to `N#Cc1c(N(CC(=O)O)CC(=O)O)sc(C(=O)O)c1CC(=O)O`, the max response in assay [1] is -8.64% (inactive).

Regarding `CC(C)(CO)[C@@H](O)C(=O)NCCC(=O)O`, in assay [1], the max response was -8.71% (inactive).

As for `Cc1c(C(=O)Nc2ccc(N3C[C@@H](C)O[C@@H](C)C3)nc2)cccc1-c1ccc(OC(F)(F)F)cc1`, in assay [1], the max response is 0.51% (inactive). Also, the activity, percent of control in assay [3] was 72.3%.

As for `CCc1cc(-c2n[nH]c(C)c2-c2ccc3c(c2)OCCO3)c(O)cc1O`, the max response in assay [1] was -4.02% (inactive). The remaining parasite growth % (stronger effect = lower value) in assay [2] came to 99.3%. In addition, the activity, percent of control in assay [3] was 90.4%.

With `CC[C@H](C)C(=O)O[C@H]1C[C@H](O)C=C2C=C[C@H](C)[C@H](CC[C@@H](O)C[C@@H](O)CC(=O)O)[C@H]21`, in assay [1], the max response was -1.33% (inactive).

Turning to `N#CC(c1ccc(Cl)cc1)c1c(Cl)cc(-n2ncc(=O)[nH]c2=O)cc1Cl` (stereo unspecified), in assay [1], the max response was -5.57% (inactive).

In the case of `Nc1ccc(-c2ccc3ncc4ccc(=O)n(-c5cccc(C(F)(F)F)c5)c4c3c2)cn1`, the Potency in assay [1] was 27 nM (active). For the same molecule, the activity, percent of control in assay [3] is -0.278%.

As to `CNC(=O)c1cc(COc2nnc(Nc3ccc(Cl)cc3)c3ccoc23)ccn1`, the max response in assay [1] was 13% (inactive). Further, the activity, percent of control in assay [3] is 68.5%.

`OCCn1cc(-c2ccc3c(c2)CCC3=NO)c(-c2ccncc2)n1`: the max response in assay [1] was 8.08% (inactive). Besides, in assay [3], the activity, percent of control turned out to be 97.1%.

Turning to `COc1cccc(OC)c1-c1cc(C(=O)NC2(C(=O)O)C3CC4CC(C3)CC2C4)nn1-c1ccnc2cc(Cl)ccc12` (stereo unspecified), the max response in assay [1] was 42.4% (inactive). In addition, in assay [2], the remaining parasite growth % (stronger effect = lower value) came to 23.7%. For the same molecule, in assay [3], the activity, percent of control was 56.1%.

`CCCCc1ccc(NS(=O)(=O)c2ccc(C)c(C(=O)N3CCN(c4cccc(C)c4C)CC3)c2)cc1`: in assay [1], the max response was 17% (inactive). Also, in assay [3], the activity, percent of control is 96.6%.

For `C=CCc1cccc(C=NNC(=O)CN2CCN(Cc3ccccc3)CC2)c1O`, the outcome in assay [4], in assay [5] and in assay [6] was inactive.

For `COc1ccc(-c2nc3ccc(C4=NNC(=O)CC4C)cc3[nH]2)cc1` (stereo unspecified), the max response in assay [1] was 13.2% (inactive).

For the molecule `CS(=O)(=O)c1ccc(C2=C(c3ccccc3)C(=O)OC2)cc1`, the max response in assay [1] is 3.44% (inactive).

For `CN(C)CCN(Cc1ccc(Cl)cc1)c1ccccn1`, in assay [1], the max response was 18.2% (inactive).

Turning to `CO[C@H]1O[C@@H]2O[C@@]3(C)CC[C@@H]4[C@@H](C)CC[C@@H]([C@H]1C)[C@@]24OO3`, the Potency in assay [1] is 11.8 nM (active).

Regarding `NS(=O)(=O)c1cc(Cl)c(Cl)c(S(N)(=O)=O)c1`, the max response in assay [1] was -4.73% (inactive).

Turning to `CC(C)C[C@H](NC(=O)c1cc2ccccc2s1)C(=O)N1CCN(C(=O)[C@H](CO)NS(=O)(=O)c2ccc(Cl)cc2Cl)CC1`, the max response in assay [1] is 4.85% (inactive). The remaining parasite growth % (stronger effect = lower value) in assay [2] worked out at 17.9%. In assay [3], the activity, percent of control was 27.2%.

`Cc1ccc(C(=O)N(CCCN)[C@@H](c2nc3cc(Cl)ccc3c(=O)n2Cc2ccccc2)C(C)C)cc1`: in assay [1], the Potency is 18700 nM (active). For the same molecule, the activity, percent of control in assay [3] was 0.933%.

Regarding `O=C(Nc1ccc(OC(F)(F)F)cc1)c1sccc1NCc1ccnc2ccccc12`, in assay [1], the max response is 8.87% (inactive). In addition, in assay [3], the activity, percent of control is 75.1%.

For `COc1cc2nccc(Oc3ccc(NC(=O)Nc4cc(C)on4)c(Cl)c3)c2cc1OC`, the max response in assay [1] was 19.1% (inactive). The activity, percent of control in assay [3] was 62%.

Turning to `C=C[C@@H]1CN2CCC1C[C@@H]2C(O)c1ccnc2ccc(OC)cc12` (stereo partly specified), the activity, percent of control in assay [3] was found to be 2.53%.
